± gives the standard deviation of the averaged measurements.
Legend:
Experiment in all cases: promoter activity interaction Z-score (Lux/OD deviation from empty-vector control); higher = stronger promoter induction by the compound
[1] = test system: E. coli BW25113 acrABp lux reporter
Method in brief: (§1)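 In 384-well plates, 40 µl LB Lennox cultures of E. coli BW25113 with low-copy luxCDABE promoter reporters grew at 37°C. Optical density at 600 nm and light output were recorded every 30 min for 12 h, with windows of 0–8 h for wild type and 1–9 h for deletion strains, and wells under 10% of the median growth value were left out. Each value is a Z-transformed residual of growth-normalised luminescence fitted against a control.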

[2] = test system: E. coli BW25113 micFp lux reporter
Method in brief: as §1

[3] = test system: E. coli BW25113 ompFp lux reporter
Method in brief: as §1

[4] = test system: E. coli BW25113 robp lux reporter
Method in brief: as §1

[5] = test system: E. coli BW25113 soxSp lux reporter
Method in brief: as §1

[6] = test system: E. coli BW25113 tolCp lux reporter
Method in brief: as §1

[7] = 17.4 µg/ml, genetic background: wild type
[8] = 17.4 µg/ml, genetic background: ΔmarA
[9] = 17.4 µg/ml, genetic background: Δrob
[10] = 17.4 µg/ml, genetic background: ΔsoxS
[11] = 34.9 µg/ml, genetic background: wild type
[12] = 34.9 µg/ml, genetic background: ΔmarA
[13] = 34.9 µg/ml, genetic background: Δrob
[14] = 34.9 µg/ml, genetic background: ΔsoxS
[15] = 69.8 µg/ml, genetic background: wild type
[16] = 69.8 µg/ml, genetic background: ΔmarA
[17] = 69.8 µg/ml, genetic background: Δrob
[18] = 69.8 µg/ml, genetic background: ΔsoxS
[19] = 139.6 µg/ml, genetic background: wild type
[20] = 139.6 µg/ml, genetic background: ΔmarA
[21] = 139.6 µg/ml, genetic background: Δrob
[22] = 139.6 µg/ml, genetic background: ΔsoxS

With Nc1ccn(C[C@@H](CO)OCP(=O)(O)O)c(=O)n1 [Cidofovir] the “promoter activity interaction Z-score” value [1, 7] was -0.283 ± 0.054, the “promoter activity interaction Z-score” value [1, 8] was 0.149 ± 0.3 and the “promoter activity interaction Z-score” value [1, 9] was -0.0654 ± 0.1. The “promoter activity interaction Z-score” value [1, 10] was -0.0538 ± 0.14, the “promoter activity interaction Z-score” value [1, 11] was 0.196 ± 0.13 and the “promoter activity interaction Z-score” value [1, 12] was -0.657 ± 0.64. For the same compound, the “promoter activity interaction Z-score” value [1, 13] was 0.0446 ± 0.2, the “promoter activity interaction Z-score” value [1, 14] was 0.215 ± 0.4 and the “promoter activity interaction Z-score” value [1, 15] was 0.219 ± 0.079. The “promoter activity interaction Z-score” value [1, 16] was 0.553 ± 0.79, the “promoter activity interaction Z-score” value [1, 17] was -0.00642 ± 0.084 and the “promoter activity interaction Z-score” value [1, 18] was 0.0852 ± 0.5. For the same compound, the “promoter activity interaction Z-score” value [1, 19] was 0.22 ± 0.15, the “promoter activity interaction Z-score” value [1, 20] was -0.132 ± 0.17 and the “promoter activity interaction Z-score” value [1, 21] was 0.233 ± 0.03. For the same compound, the “promoter activity interaction Z-score” value [1, 22] was 0.385 ± 0.26, the “promoter activity interaction Z-score” value [2, 7] was 0.0224 ± 0.19 and the “promoter activity interaction Z-score” value [2, 8] was 0.0154 ± 0.092. The “promoter activity interaction Z-score” value [2, 9] was -0.0713 ± 0.17, the “promoter activity interaction Z-score” value [2, 10] was 0.11 ± 0.48 and the “promoter activity interaction Z-score” value [2, 11] was -0.0338 ± 0.16. For the same compound, the “promoter activity interaction Z-score” value [2, 12] was -0.00819 ± 0.0042, the “promoter activity interaction Z-score” value [2, 13] was -0.103 ± 0.19 and the “promoter activity interaction Z-score” value [2, 14] was -0.106 ± 0.1. For the same compound, the “promoter activity interaction Z-score” value [2, 15] was -0.121 ± 0.16, the “promoter activity interaction Z-score” value [2, 16] was -0.0731 ± 0.046 and the “promoter activity interaction Z-score” value [2, 17] was -0.0746 ± 0.21. For the same compound, the “promoter activity interaction Z-score” value [2, 18] was -0.0778 ± 0.17, the “promoter activity interaction Z-score” value [2, 19] was -0.297 ± 0.16 and the “promoter activity interaction Z-score” value [2, 20] was -0.185 ± 0.15. For the same compound, the “promoter activity interaction Z-score” value [2, 21] was -0.00734 ± 0.29, the “promoter activity interaction Z-score” value [2, 22] was -0.28 ± 0.054 and the “promoter activity interaction Z-score” value [3, 7] was -0.101 ± 0.21. The “promoter activity interaction Z-score” value [3, 8] was -0.0401 ± 0.19, the “promoter activity interaction Z-score” value [3, 9] was -0.282 ± 0.46 and the “promoter activity interaction Z-score” value [3, 10] was 0.292 ± 0.4. For the same compound, the “promoter activity interaction Z-score” value [3, 11] was 0.3 ± 0.056, the “promoter activity interaction Z-score” value [3, 12] was -0.163 ± 0.48 and the “promoter activity interaction Z-score” value [3, 13] was 0.122 ± 0.34. For the same compound, the “promoter activity interaction Z-score” value [3, 14] was 0.493 ± 0.19, the “promoter activity interaction Z-score” value [3, 15] was 0.00967 ± 0.29 and the “promoter activity interaction Z-score” value [3, 16] was -0.0743 ± 0.39. The “promoter activity interaction Z-score” value [3, 17] was -0.0183 ± 0.51, the “promoter activity interaction Z-score” value [3, 18] was 0.835 ± 0.063 and the “promoter activity interaction Z-score” value [3, 19] was 0.281 ± 0.35. The “promoter activity interaction Z-score” value [3, 20] was 0.0677 ± 0.43, the “promoter activity interaction Z-score” value [3, 21] was 1.05 ± 0.56 and the “promoter activity interaction Z-score” value [3, 22] was 0.354 ± 0.32. The “promoter activity interaction Z-score” value [4, 7] was 0.0479 ± 0.44, the “promoter activity interaction Z-score” value [4, 8] was -0.325 ± 0.089 and the “promoter activity interaction Z-score” value [4, 9] was -0.283 ± 0.23. For the same compound, the “promoter activity interaction Z-score” value [4, 10] was 0.755 ± 0.19, the “promoter activity interaction Z-score” value [4, 11] was 0.8822 ± 0.0041 and the “promoter activity interaction Z-score” value [4, 12] was -0.684 ± 0.34. The “promoter activity interaction Z-score” value [4, 13] was 0.316 ± 0.54, the “promoter activity interaction Z-score” value [4, 14] was 0.739 ± 0.8 and the “promoter activity interaction Z-score” value [4, 15] was -0.0584 ± 0.52. For the same compound, the “promoter activity interaction Z-score” value [4, 16] was -0.117 ± 0.21, the “promoter activity interaction Z-score” value [4, 17] was 0.528 ± 1.2 and the “promoter activity interaction Z-score” value [4, 18] was 0.716 ± 0.15. The “promoter activity interaction Z-score” value [4, 19] was 0.0675 ± 0.18, the “promoter activity interaction Z-score” value [4, 20] was -0.557 ± 0.22 and the “promoter activity interaction Z-score” value [4, 21] was 0.839 ± 0.21. For the same compound, the “promoter activity interaction Z-score” value [4, 22] was 0.434 ± 0.44, the “promoter activity interaction Z-score” value [5, 7] was 0.0175 ± 0.013 and the “promoter activity interaction Z-score” value [5, 8] was 0.0495 ± 0.085. The “promoter activity interaction Z-score” value [5, 9] was -0.108 ± 0.04, the “promoter activity interaction Z-score” value [5, 10] was 0.122 ± 0.064 and the “promoter activity interaction Z-score” value [5, 11] was -0.0402 ± 0.16. The “promoter activity interaction Z-score” value [5, 12] was 0.0487 ± 0.082, the “promoter activity interaction Z-score” value [5, 13] was 0.0552 ± 0.025 and the “promoter activity interaction Z-score” value [5, 14] was 0.246 ± 0.033. For the same compound, the “promoter activity interaction Z-score” value [5, 15] was -0.0559 ± 0.065, the “promoter activity interaction Z-score” value [5, 16] was 0.167 ± 0.11 and the “promoter activity interaction Z-score” value [5, 17] was -0.0558 ± 0.063. For the same compound, the “promoter activity interaction Z-score” value [5, 18] was 0.254 ± 0.11, the “promoter activity interaction Z-score” value [5, 19] was 0.021 ± 0.14 and the “promoter activity interaction Z-score” value [5, 20] was -0.0152 ± 0.023. For the same compound, the “promoter activity interaction Z-score” value [5, 21] was 0.0293 ± 0.054, the “promoter activity interaction Z-score” value [5, 22] was -0.0927 ± 0.013 and the “promoter activity interaction Z-score” value [6, 7] was 0.134 ± 0.031. The “promoter activity interaction Z-score” value [6, 8] was 0.258 ± 0.13, the “promoter activity interaction Z-score” value [6, 9] was -0.735 ± 1.3 and the “promoter activity interaction Z-score” value [6, 10] was -0.0946 ± 0.53. The “promoter activity interaction Z-score” value [6, 11] was -0.218 ± 0.42, the “promoter activity interaction Z-score” value [6, 12] was -0.677 ± 0.19 and the “promoter activity interaction Z-score” value [6, 13] was 0.0662 ± 0.039. For the same compound, the “promoter activity interaction Z-score” value [6, 14] was 1.55 ± 0.98, the “promoter activity interaction Z-score” value [6, 15] was -0.434 ± 0.14 and the “promoter activity interaction Z-score” value [6, 16] was -0.318 ± 0.84. For the same compound, the “promoter activity interaction Z-score” value [6, 17] was -0.696 ± 1, the “promoter activity interaction Z-score” value [6, 18] was -0.168 ± 1 and the “promoter activity interaction Z-score” value [6, 19] was -0.582 ± 0.18. The “promoter activity interaction Z-score” value [6, 20] was -0.123 ± 0.94, the “promoter activity interaction Z-score” value [6, 21] was 0.23 ± 0.54 and the “promoter activity interaction Z-score” value [6, 22] was -0.453 ± 0.91.

Source: the supplement of paper PMC12282887
